Sampled rows, rich in hits. Any-hit rate of the full collection: about 3.8%.
ELG1 DNA repair – ELG1-dependent DNA repair inhibition | HEK293T ELG1-luciferase reporter, luminescence, 16 h; DNA damage induced by 5-fluorouridine | Potency, µM (series often up to 46.1 µM), for inactives: at the top dose activity change, negative = inhibition, hits mostly inhibitors | 330,000 compounds, 2.3% hits; also: % is scaled to controls: 0 for no effect and ±100 for the full control effect; nearly all actives have a fitted effect of over 55% in size
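Cells (2,000 per well) received 5-fluorouridine plus test compound or DMSO and were incubated 16 hr at 37 °C, 5% CO2. Luciferase activity was read by luminescence 30 min after ONE-Glo addition; signal suppression marked inhibition of damage-induced ELG1 function.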
mIDH1 inhibitor – inhibitors of human mutant IDH1 R132H; 390,000 compounds, 0.093% hits; IDH1-R132H enzyme, NADPH consumption, diaphorase/resazurin fluorescence; Potency, µM (doses to about 76.6 µM), for inactives: at the highest dose activity change, negative = inhibition, actives largely listed as inhibitors; also: % is scaled to controls: 0 for no effect and ±100 for the full control effect; nearly all actives have a fitted effect of over 65% in size
Target sequence (O75874 whole entry R132H, stated change not applied): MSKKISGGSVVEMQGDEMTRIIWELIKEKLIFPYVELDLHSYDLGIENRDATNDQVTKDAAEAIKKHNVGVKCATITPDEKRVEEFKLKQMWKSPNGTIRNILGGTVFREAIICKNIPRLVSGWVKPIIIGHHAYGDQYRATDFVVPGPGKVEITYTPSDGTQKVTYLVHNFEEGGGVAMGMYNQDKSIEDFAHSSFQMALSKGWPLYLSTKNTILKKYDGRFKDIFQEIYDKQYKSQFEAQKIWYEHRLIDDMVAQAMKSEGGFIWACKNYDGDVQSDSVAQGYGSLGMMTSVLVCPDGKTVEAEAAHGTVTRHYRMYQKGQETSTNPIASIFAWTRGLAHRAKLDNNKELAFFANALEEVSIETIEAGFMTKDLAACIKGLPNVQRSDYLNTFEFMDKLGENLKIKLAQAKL
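IDH1-R132H (0.5 ug/mL) preincubated 30 min with compound, then NADPH (0.016 mM) and alpha-KG (2 mM) added; 80 min at RT, pH 7.5. Remaining NADPH coupled via diaphorase/resazurin to fluorescence (540/590 nm); concentration-response curves normalized to no-enzyme control.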
Nrf2 activator – activators of Nrf2 (ARE) signaling; AREc32 ARE-luciferase reporter (MCF7-derived line), luminescence, 24 h; Potency, µM (doses to about 46.1 µM), for inactives: at the top dose activation, actives largely listed as activators; 410,000 compounds, 0.31% hits; also: % of control where 0% means no effect; nearly all actives have a fitted effect of over 65% in size
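AREc32_Fluc, 1000 cells/well, OPTI-MEM + 5% FBS, o/n 37 deg C 5% CO2; 23 nL cpd by pin tool, 24 hr; Steady-Glo 30 min RT, luminescence.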
Nrf2 block – inhibitors of Nrf2 signaling. A549 ARE-Fluc reporter, luciferase luminescence, 18-24 h. Potency, µM (titrated, usually from 46 µM), without a hit: at the top dose activity change, negative = inhibition, usual class: inhibitors. 360,000 compounds, 2.1% hits. AID 504444; also: % is scaled to controls: 0 for no effect and ±100 for the full control effect; nearly all actives have a fitted effect of over 60% in size
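A549 ARE_Fluc cells (5000/well, 5% FBS OPTI-MEM) pre-incubated 2 h, then treated with compounds 18-24 h at 37C/5% CO2 in concentration-response. CellTiter-Fluor viability read first; BugLite luciferase luminescence after 15 min at room temperature gives Nrf2 activity.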
A549 tox – kills or reduces viability of A549 cells in Nrf2 counter-screen; A549 ARE-Fluc cells, CellTiter-Fluor viability, 18-24 h; Potency, µM (series often up to 46 µM), inactives show at the top dose activity change, negative = cytotoxicity, usual class: inhibitors; 390,000 compounds, 0.16% hits; AID 504648; also: % is scaled to controls: 0 for no effect and ±100 for the full control effect
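A549 ARE_Fluc cells in 5% FBS OPTI-MEM were exposed to compounds in concentration-response for 18-24 h at 37 deg C. Viability was read by CellTiter-Fluor fluorescence (Ex 405/Em 525) after 30 min, before the luciferase read.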
Numbers without * were called inactive; ? = inconclusive; · = not tested or not shown; [ ] = another dose, or the depositor's remark. Calls follow the shape of the dose curve; as a rule, active = well fitted curve in the direction sought with a large enough effect; inconclusive = small, poorly fitted or top-dose-only effect, or another doubt; inactive = no such curve, though single readings can be large; an effect the other way counts as inactive or inconclusive. Potency is read from the fitted curve at half-maximal effect.

SMILES	ELG1 DNA repair	mIDH1 inhibitor	Nrf2 activator	Nrf2 block	A549 tox
c1coc(-c2nc3cc4ccccc4cc3nc2-c2ccco2)c1	·	·	·	?	-12%
CC(=O)Nc1ccc(/C(C)=N/Nc2nc(Nc3cccc4ccccc34)nc(N3CCOCC3)n2)cc1	7.3µM*	0%	7%	?	15%
CC(=O)Nc1ccc(NC(=O)C(C)Oc2ccc(Cl)cc2Cl)cc1 (stereo not drawn)	9%	5%	1%	12%	24%
CN1CCN(CCCNC(=O)c2cc3c(-c4ccc(Cl)cc4)nn(C)c3s2)CC1	?	-1%	20%	-12%	-4%
CCn1c(C(=O)OC)cc2c1ccn2-c1ccc(F)cc1	?	15%	3%	?	11%
COc1ccccc1N/C(N)=N/c1nc(CSc2ccc(C)cc2)cc(=O)[nH]1	10µM*	3%	1%	21µM*	-7%
Cn1ncc2c(O/N=C(\N)c3ccc(C(C)(C)C)cc3)ncnc21	?	5%	-2%	18µM*	16µM*
CCn1cc(C(=O)N(C)c2ccc(C(C)C)cc2)c2cc(OC)c(OC)cc2c1=O	·	4%	5%	6%[9.27 µM]	-13%
COc1ccc(OC)c(NCc2cccn2-c2nnc(N3CCCCC3)s2)c1	·	0%	0%	?	-17%
Cc1ccc(S(=O)(=O)NN=CC2(c3ccccc3)CC2)cc1	·	0%	0%	·	·
CCOC(=O)c1cc(-c2ccccc2)n(CCC(=O)NCCc2ccccc2)c1C	·	2%	0%	·	3%
O=S(=O)(c1ccc(Cl)cc1)N1CCN(c2ncnc3sccc23)CC1	?	3%	3%	21µM*	-6%
N#CC(=Cc1ccccn1)c1nc(-c2ccc(Cl)cc2)cs1	·	6%	13µM*	·	·
COc1ccccc1N1CCN(CCCNC(=O)c2cnn(-c3cccc(Cl)c3)c2C2CCN(C(=O)OC(C)(C)C)CC2)CC1	·	-8%	8%	-14%	-28%
O=C(NCc1ccco1)c1cc(S(=O)(=O)N2CCOCC2)c(Cl)cc1Cl	?	5%	0%	18µM*	?
c1ccc(C(c2nnnn2Cc2ccco2)N2CCN(c3nc4ccccc4s3)CC2)cc1 (stereo not drawn)	21µM*	2%	0%	?	-12%
COc1ccc(N2CCN(C(CNS(=O)(=O)c3ccc4c(c3)OCCO4)c3ccco3)CC2)cc1 (stereo not drawn)	15µM*	4%	1%	?	-8%
O=C(C1CCC1)N1CCc2cc(S(=O)(=O)Nc3ccc4c(c3)OCO4)ccc21	-27%	-1%	0%	10µM*	-8%
CCOC(=O)N1CCN(C(=O)c2ccc(SC)cc2OC)CC1	2%	1%	0%	12µM*	0%
Cc1cc2c(s1)c1cnn(Cc3ccc(C)c(F)c3)c(=O)c1n2C	·	·	·	3%	0%
O=S(=O)(c1ccc(F)c(F)c1)N1CCN(CCc2ccccc2)CC1	-18%	9%	4%	23µM*	0%
COCc1nnc(NC(=O)c2ccc(S(=O)(=O)N3CCCc4ccccc43)cc2)o1	16µM*	-9%	0%	-86%	?
COc1cccc(CN(C)C(=O)C(Cc2ccccc2)NC(=O)c2ccccc2)c1OC (stereo not drawn)	?	9%	-1%	-24%	-12%
COc1cc(C2NC(=O)N(C)C3=C2C(=O)N(c2ccccc2)C3)ccc1O (stereo not drawn)	·	-3%	-1%	-3%	-1%
Cc1cccc(C(=O)NCC(=O)OCc2cc(=O)n3nc(C)sc3n2)c1	·	-10%	1%	?	-1%
COc1cc2c(cc1OC)CN(c1ccc(-c3ccccc3OC)nn1)CC2	?	1%	4%	18µM*	-5%
COc1ccccc1-n1cc2ccc([N+](=O)[O-])cc2n1	·	1%	11µM*	?	15%
CCOC(=O)c1c(C)[nH]c(C(=O)CN2C(=O)NC(C)(c3ccc4ccccc4c3)C2=O)c1C (stereo not drawn)	16µM*	9%	2%	26µM*	-19%
